# Source: PubChem BioAssay AID463173 (ICCB-Longwood Screening Facility, Harvard Medical School, 2010)
# Screen size: about 52,000 compounds; about 4,300 (8.3%) were called active. This is one part of a sample in which actives are shown more often than they occur. Rule as the data show it: active = survival mostly below about 52% (no sharp cut-off); inactive = mostly above about 56%.
# Tested on: DeltatarO mutant
# Test: S. aureus survival, RN4220 and DeltatarO strains – OD600, teichoic acid synthesis inhibitors, primary screen (AID 463173)
# Conditions: S. aureus RN4220 wild type/DeltatarO growth, OD600, 18 h, hits give low values, screened at 18.75 µg/mL (by protocol)
row,Structure (SMILES),survival
1,COc1ccc(OC)c(CNC(=O)CN2N=C(c3ccc(Cl)cc3)CCC2=O)c1,96% (inactive)
2,Cc1nn(-c2ccccc2)c2sc(C(=O)Nc3ccccc3Br)cc12,9% (active)
3,CCn1ccc2cc(S(=O)(=O)N3CCCN(C(=O)Nc4ccc(C)c(F)c4)CC3)ccc21,73% (inactive)
4,CCOc1cc(-c2nnc(SCC(=O)NCCCOC)nc2-c2ccc(OC)c(OCC)c2)ccc1OC,73% (inactive)
5,COc1cccc(Nc2nc3ccc(C)cc3nc2-n2nc(C)cc2C)c1,88% (inactive)
6,O=C(CNCc1ccco1)Nc1cccc(OC(F)(F)F)c1,99% (inactive)
7,COc1ccc(Cl)cc1NC(=O)c1cc2ccccn2n1,124% (inactive)
8,COC(=O)CSc1nc2ccccc2s1,94% (inactive)
9,Cc1ccc(-n2nc(C)c3c(C(F)(F)F)cc(-c4cccnc4)nc32)cc1C,42% (inactive)
10,Cc1nnc(SCc2ccccc2Cl)c2cc3occc3n12,74% (inactive)
11,Cc1ccc(NS(=O)(=O)c2ccc3c(c2)CCN3C(=O)C2CC2)c(C)c1,58% (inactive)
12,COc1ccc(Br)cc1CNC(=O)CN1CCSc2ccccc21,88% (inactive)
13,CCN1CCN(C(=O)c2cnn(-c3cccc(Cl)c3)c2C2CCN(C(=O)OC(C)(C)C)CC2)CC1,74% (inactive)
14,O=C(Nc1c(-c2ccccc2)nc2ccccn12)c1ccc(Br)cc1,31% (active)
15,COC(=O)c1ccc(OC)c(CN2CCCN(Cc3ccc(C)cc3)S2(=O)=O)c1,20% (active)
16,CCN(CC)c1cc(NC2CCCCC2)c2c3c(onc13)-c1ccccc1C2=O,1% (active)
17,c1ccc(Nc2nc(N3CCCCC3)nc(N3CCCCC3)n2)cc1,106% (inactive)
18,O=C(/C=C/c1ccccc1)Nc1ccc2c(c1)OCCO2,76% (inactive)
19,COCCn1c(C)cc(O)c(C(c2ccccc2)N2CCN(CCO)CC2)c1=O (stereo unspecified),32% (active)
20,Fc1ccc(NCc2ccccc2-c2nnc(-c3ccccc3Cl)o2)cc1,88% (inactive)
21,COC(=O)c1ccc(CSc2nc3c(c(=O)[nH]2)CCC3)cc1,85% (inactive)
22,O=C(CCn1c(=O)c2sccc2n(Cc2ccc(F)cc2)c1=O)NCc1ccc2c(c1)OCO2,89% (inactive)
23,Cc1ccccc1C(=O)Nc1nnc(S(=O)(=O)N2CCCCCC2)s1,47% (active)

row,Structure (SMILES),survival
1,Cc1ccc(CNS(=O)(=O)c2ccc(-c3cnc(C4CC4)o3)cc2)cc1,76% (inactive)
2,CCOc1ccc(-c2cn3c(n2)sc2cc(C(=O)NCCCN(CC)CC)ccc23)cc1,15% (active)
3,COc1cc(OC)c(NC(=O)CCNS(=O)(=O)c2ccc3c(c2)oc(=O)n3C)cc1Cl,83% (inactive)
4,COc1ccc(-n2ccnc2SCC(=O)Nc2cccc(OC)c2)cc1,98% (inactive)
5,COC(=O)CSc1nc2sc3c(c2c(=O)n1-c1ccc(C)cc1)CC(C(C)C)OC3 (stereo unspecified),61% (inactive)
6,COC(=O)c1cc2sc(C)cc2n1Cc1ccccc1,95% (inactive)
7,COc1ccccc1N1CCN(C(=O)c2cc(-c3ccc(C)c(F)c3)on2)CC1,66% (inactive)
8,Cc1cccc(-c2noc(-c3ccccc3OCC(=O)Nc3ccc([N+](=O)[O-])cc3)n2)c1,50% (inactive)
9,O=C1C(c2nc3ccccc3[nH]2)=C(O)c2ccccc21,74% (inactive)
10,O=C(Nc1c(C(=O)Nc2cccc(F)c2)oc2ccccc12)c1cc2ccccc2o1,35% (active)
11,CCN(CC)CCCNC(=O)c1cn(CC)c2ccc(S(=O)(=O)N3CCC(C)CC3)cc2c1=O,105% (inactive)
12,Cc1ccc2nc(CSc3nnc(NC(=O)c4ccc(C(C)(C)C)cc4)s3)cc(=O)n2c1,81% (inactive)
13,O=S(=O)(NCCS(=O)(=O)N1CCN(c2cccc(Cl)c2)CC1)c1ccc(F)cc1,83% (inactive)
14,Cc1ccc(C(=O)Nc2nnc(S(=O)(=O)N(C)Cc3ccco3)s2)cc1,39% (active)
15,Cc1ccc(NC(=O)Cc2ccc(NC(=O)N3CCCCc4ccccc43)cc2)cc1Cl,93% (inactive)
16,Cc1cccn2c(=O)c(C(=O)NCCc3ccccc3)cnc12,58% (inactive)
17,COc1ccc(Cl)cc1NC(=O)CSc1nnc(C)n2c1cc1sccc12,68% (inactive)
18,O=C(O)CCCn1c(=O)oc2ccccc21,96% (inactive)
19,CCC(C)NC(=O)CSc1c2c(nc3cc(Cl)ccc13)CCCC2 (stereo unspecified),82% (inactive)
20,CCC(=O)N1c2ccccc2CC1C(=O)NCc1ccc(CC)cc1 (stereo unspecified),100% (inactive)
21,COc1ccc(CN(C(=O)c2ccc(OCC(C)C)cc2)C2CCS(=O)(=O)C2)cc1 (stereo unspecified),93% (inactive)
22,CN(C)c1ccc(NC(=O)CN2CCN(CC(=O)Nc3ccc(Br)cc3)CC2)cc1,80% (inactive)
23,CCn1c2c(c(=O)n3ncc(C(=O)Nc4ccc(Cl)cc4C)c13)CN(Cc1ccc(OC)cc1)CC2,87% (inactive)
